Bioassay records from PubChem BioAssay.
The list is not random: actives were taken first. Their share in the collection is about 2.6%.
TRPV1 PAM – HTS Assay for Compounds that Act as Potentiators of the Vanilloid Receptor 1. Transient receptor potential cation channel subfamily V member 1 (Homo sapiens), Q8NER1. 320,000 tested, 0.02% active. AID 540277, 2011. TRPV1-expressing cells, Fluo-8 calcium influx, capsaicin EC20 potentiation. potentiation, % at 8.33 µM; in the data active = potentiation above about 80%; inconclusive = between about 30% and that limit; also: 0% is about no effect
Target sequence (Q8NER1 whole entry, looked up): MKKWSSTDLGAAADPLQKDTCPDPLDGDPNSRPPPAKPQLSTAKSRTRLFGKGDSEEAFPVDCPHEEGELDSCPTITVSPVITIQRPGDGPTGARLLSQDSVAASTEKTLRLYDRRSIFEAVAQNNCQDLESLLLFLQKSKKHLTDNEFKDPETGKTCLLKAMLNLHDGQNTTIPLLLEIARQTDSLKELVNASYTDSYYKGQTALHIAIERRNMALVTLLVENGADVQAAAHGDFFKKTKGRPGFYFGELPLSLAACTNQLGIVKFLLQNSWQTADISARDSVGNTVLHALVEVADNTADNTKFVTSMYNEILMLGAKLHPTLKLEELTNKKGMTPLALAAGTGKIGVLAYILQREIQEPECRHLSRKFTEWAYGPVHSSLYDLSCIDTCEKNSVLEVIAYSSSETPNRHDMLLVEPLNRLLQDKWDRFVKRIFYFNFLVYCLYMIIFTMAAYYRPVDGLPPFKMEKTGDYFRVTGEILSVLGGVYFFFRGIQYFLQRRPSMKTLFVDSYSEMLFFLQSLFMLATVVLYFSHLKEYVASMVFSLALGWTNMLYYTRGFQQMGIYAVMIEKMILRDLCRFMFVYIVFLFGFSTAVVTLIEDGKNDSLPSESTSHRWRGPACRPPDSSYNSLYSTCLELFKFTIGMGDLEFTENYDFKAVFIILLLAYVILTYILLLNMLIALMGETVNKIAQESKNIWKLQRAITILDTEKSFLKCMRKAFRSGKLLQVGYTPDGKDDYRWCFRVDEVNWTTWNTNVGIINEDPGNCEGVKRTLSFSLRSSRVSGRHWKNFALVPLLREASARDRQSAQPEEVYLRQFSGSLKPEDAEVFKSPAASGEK
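TRPV1-expressing cells were cultured overnight at 35.5C and loaded with Fluo-8 calcium dye for 40 to 90 min at room temperature. After a 10 s baseline, compound was added and calcium influx was read kinetically for 3 min (ex 480/em 520 nm).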
KCNH2 3.1 block – qHTS for Inhibitors of KCHN2 3.1: Mutant qHTS. Potassium voltage-gated channel subfamily H member 2, brain isoform KCNH2 3.1 (human). U2OS KCNH2 3.1, thallium flux FluxOr; stronger effect = lower value. activity change, % (tested at about 1.8 µM). 340,000 tested, 0.95% active. AID 720553, 2013;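 active = maximum activity change below -70%; inconclusive = maximum activity change from -70% to -50%; inactive = maximum activity change above -50%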;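 also: thallium influx rate constant from kinetic fluorescence after stimulation buffer; % is scaled to controls: 0 for no effect and ±100 for the full control effect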
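Normalized rate constant (relative to positive and negative DMSO controls) derived from a 2 min kinetic fluorescence read after stimulation; U2OS cells expressing the 3.1 isoform via virus at 1.77 x 10^8 /mL.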
p53 reactivator – qHTS assay for re-activators of p53 using a Luc reporter; AID 504706, 2011; Potency, µM (top dose mostly 92.2 µM), for inactives: at the top dose activity change, positive = activation, hits mostly activators; H1299 p53-A138V BP100-luciferase reporter, luminescence, 24 h; 320,000 tested, 0.063% active; active = well fitted activation curve with a large enough effect; inconclusive = small, poorly fitted or top-dose-only effect; inactive = no such curve, though single readings can be large or run the other way; also: potency is read from the fitted curve at half-maximal effect; % of control where 0% means no effect; nearly all actives have a fitted effect of over 45% in size
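p53-null H1299 cells stably carrying temperature-sensitive p53-A138V and a BP100-luciferase reporter were pinned with compounds (4-point, 1:5 series) and held 24 hrs at 37 deg C. Luminescence was read 10 min after detection reagent.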
ClpP mod – qHTS Assay for Activators of ClpP; Potency, µM (titrated, usually from 57.5 µM), for the others: at the top dose activity change, negative = active; ATP-dependent Clp protease proteolytic subunit (Bacillus subtilis (strain 168)), P80244; 340,000 tested, 1.9% active; purified B. subtilis ClpP, FRET peptide cleavage, 20 min; active = well fitted falling curve with a large enough effect; inconclusive = small, poorly fitted or top-dose-only effect; inactive = no such curve, though single readings can be large or run the other way; also: potency is read from the fitted curve at half-maximal effect; the source files actives as falling curves though it sought activators and does not explain the sign; nearly all actives have a fitted effect of over 65% in size
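Purified B. subtilis ClpP, 10 microg/mL final in Tris/HCl pH8 with KCl, BSA, glycerol and Tween-20, cleaved an Abz/nitrotyrosine-quenched decapeptide. Fluorescence (ex 320, em 430) was read at 0 and 20 min at room temperature. Delta was normalized to 5.8 microM ADEP and DMSO/no-enzyme controls.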
TRPV1 ag – HTS Assay for Compounds that Act as Agonists of the Vanilloid Receptor 1 | Transient receptor potential cation channel subfamily V member 1 (Homo sapiens), Q8NER1 | TRPV1-expressing cells, Fluo-8 calcium influx, agonist mode | activation, % at 8.33 µM | 320,000 tested, 0.19% active; in the data active = activation above about 80%; inconclusive = between about 30% and that limit; also: 0% is about no effect
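Fluo-8 calcium influx in TRPV1-expressing cells, kinetic read (ex 480/em 520 nm). Compound added and read 3 min for agonist activity, followed by capsaicin at EC20 final and 2 min further read for enhancement.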
KCNH2 WT inh – qHTS for Inhibitors of KCHN2 3.1: Wildtype qHTS. U2OS, BacMam KCNH2, thallium flux FluxOr; stronger effect = lower value. 340,000 tested, 0.37% active. Voltage-gated inwardly rectifying potassium channel KCNH2 (Homo sapiens), Q12809. activity change, % at 1.84 µM. AID 720551, 2013;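 active = maximum activity change below -70%; inconclusive = maximum activity change between -70% and -50%; inactive = maximum activity change above -50%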; also: % is scaled to controls: 0 for no effect and ±100 for the full control effect
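U2OS cells transduced with wild-type KCNH2 virus are loaded with FluxOr dye for 45 min, and thallium flux is measured in kinetic reads before and after stimulation buffer. Rate constants are normalized to DMSO controls.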
The depositor's hits bear a star; ? = inconclusive; nt = no result given.

SMILES | TRPV1 PAM | KCNH2 3.1 block | p53 reactivator | ClpP mod | TRPV1 ag | KCNH2 WT inh
COc1cccc(CNC(=O)Cn2c(=O)ccc3cc(S(=O)(=O)N4CCC(C)CC4)ccc32)c1 | nt | nt | nt | -7% | nt | nt
COc1ccc(OC)c(/C=N/NC(=O)CCc2ccc(O)c(O)c2)c1 | -7 | -10 | 3% | 8.9µM* | 27 | 3
COC(=O)c1ccc(Cn2cnc3c(cnn3-c3ccc(Cl)cc3)c2=O)o1 | -4 | -75* | 0% | -3% | 10 | -7
Cc1ccc(-c2nc3ccccc3n2C)o1 | 3 | 6 | 10% | 16µM* | -1 | 1
C[C@@H]1CN([C@@H](C)CO)S(=O)(=O)c2ccc(Br)cc2O[C@H]1CN(C)C(=O)Nc1ccc(C(F)(F)F)cc1 | nt | -13 | nt | -1% | nt | 7
OCCNCc1c(OCc2ccc(Cl)cc2)ccc2ccccc12 | 1 | -105* | 3% | nt | -9 | -128*
CC1CN(CC(O)COc2ccc(C#N)cc2)CCN1CC(O)COc1ccc(C#N)cc1 (stereo not drawn) | 1 | -102* | 1% | nt | -1 | -118*
COc1ccccc1NC(=O)CSc1nnc(NC(=O)Nc2ccc(C)cc2)s1 | nt | nt | nt | 0% | nt | nt
C/C(=N\NC(=O)c1ccccc1OCc1ccc(F)cc1)c1ccccn1 | -14 | -14 | ? | 2% | ? | -24
Cc1ccc(S(=O)(=O)/C=C2\OCc3ccccc32)cc1 | nt | nt | nt | 1% | nt | nt
CCOc1ccc(/C=C/c2ccc3ccccc3n2)cc1OCC | nt | nt | nt | 0% | nt | nt
O=C(c1ccc(Cl)cc1)C1CCCN(Cc2cnn(-c3ccccc3)c2)C1 (stereo not drawn) | 5 | -88* | 6% | -1% | 12 | -78*
CC(=O)c1cc(-c2ccccc2)n(CC(=O)N2CCN(C3CCCC3)CC2)c1C | 4 | 5 | 12% | 32µM* | -2 | 4
CCOC(=O)c1c(C)[nH]c(C)c1C(=O)COC(=O)/C=C/c1ccc(OC)cc1 | 2 | 1 | -3% | 16µM* | 0 | -5
O=C(COc1ccccc1Cl)Nc1ccc2[nH]c(=O)[nH]c2c1 | -7 | 15 | 12% | 16µM* | 20 | -1
COc1ccc(/C=C/C(=O)NCC(=O)N/N=C(\C)Cc2ccccc2)cc1 | 0 | -8 | 1% | 1% | 0 | 4
COc1ccc(Cl)cc1NC(=O)CCn1nc(C)cc1C | nt | nt | nt | 1% | nt | nt
COc1ccc(C)cc1NC(=O)CCN1CCN(C/C=C/c2ccccc2)CC1 | -8 | -99* | 12% | 1% | 6 | ?
CC(OC(=O)CCN=C1NS(=O)(=O)c2ccccc21)C(=O)Nc1ccc(F)c(F)c1F (stereo not drawn) | -2 | 8 | 6% | 32µM* | 5 | 9
CCCN1CCC(=NNc2ccc(S(N)(=O)=O)cc2[N+](=O)[O-])CC1 | 10 | 1 | 4% | 14µM* | -5 | -2
COc1ccc(Cl)cc1S(=O)(=O)NCc1ccc2c(c1)CCN2C(=O)c1cccc(C)c1 | nt | nt | nt | -4% | nt | nt
Cc1ccc(C(=O)c2c3ccc(C(F)(F)F)cc3[n+]([O-])n2CCCN)cc1 | 9 | -85* | ? | -4% | -3 | -40
O=C(Nc1ccc(CN2CCOCC2)cc1)c1ccc(-c2cc(Cl)ccc2Cl)o1 | -15 | -76* | -1% | ? | 21 | 8
COc1ccc(OCC(=O)Nc2nnc3n2CCS3)cc1 | nt | nt | nt | 0% | nt | nt
O=C(Nc1ccc(-c2nc3cc(Cl)ccc3o2)cc1)c1cc(Br)ccc1Cl | nt | nt | nt | 28µM* | nt | nt
SMILES | TRPV1 PAM | KCNH2 3.1 block | p53 reactivator | ClpP mod | TRPV1 ag | KCNH2 WT inh
O=c1cc(COc2ccccc2Cl)nc2scc(-c3ccccc3)n12 | nt | nt | nt | -3% | nt | nt
N=c1n(CC(=O)c2ccc(Br)cc2)c2ccccc2n1Cc1ccccc1 | 0 | -84* | 0% | -1% | 2 | -2
COc1ccc(CN(C)CC(O)COc2ccc(C(=O)c3ccccc3)cc2)c(OC)c1OC (stereo not drawn) | -13 | ? | 3% | nt | 1 | -2
O=C(O)c1cccc(N2CCCC2=O)c1 | -22 | 2 | -13% | 0% | 2 | 0
COc1ccc(-c2nn(CC(=O)NCc3ccccc3)c3c2cnc2ccc(F)cc23)cc1 | nt | nt | nt | -22% | nt | nt
CCCCOc1ccc(CNC(=O)c2cnc3sc(N4CCCC4)nn3c2=O)cc1 | nt | nt | nt | -13% | nt | nt
Cc1ccc(-c2nc(C#N)c(NCc3cccc4c3OCO4)o2)cc1 | 6 | 8 | 27% | 32µM* | 6 | 7
COc1cc(C(=O)N2CCN(C(=O)c3cccc4ccccc34)CC2)cc(OC)c1OC | 7 | 6 | -2% | nt | -1 | -10
Cc1ccc2c(c1)c(N=NC(N)=S)c(O)n2Cc1ccccc1 | -27 | 0 | 3% | 25µM* | ? | 0
CCN(CC)CCOC(=O)c1ccc(NC(=O)/C=C/c2cccs2)cc1 | -29 | -30 | ? | 0% | 15 | nt
COc1ccc(NC2c3ncccc3C(=O)N2Cc2cccs2)cc1 (stereo not drawn) | -31 | -10 | 0% | -2% | ? | -12
Cc1ccc2cc(C(c3nnnn3C3CCCC3)N(Cc3ccccc3)Cc3ccco3)c(=O)[nH]c2c1 (stereo not drawn) | 24 | ? | ? | 22µM* | 3 | -8
CCCCNC(=O)COC(=O)c1ccc(Cl)c(S(N)(=O)=O)c1 | 22 | 6 | 5% | 14µM* | 3 | 1
CCc1ccc(CNC(=O)c2cnc3sc(N(CC)CC)nn3c2=O)cc1 | nt | nt | nt | 13µM* | nt | nt
CC1CN(CCOc2ccc([N+](=O)[O-])cc2)CC(C)O1 (stereo not drawn) | -14 | -6 | 6% | -2% | 3 | 40
COC1(OC)C(/C=C/c2ccc(C)cc2)C(C#N)(C#N)C1(OC)OC (stereo not drawn) | nt | 5 | nt | 32µM* | nt | -16
Cc1nn(C)c(C(=O)NNC(=S)NCC(C)C)c1Cl | 9 | -15 | -2% | 8.9µM* | 1 | -1
O=c1c(S(=O)(=O)c2ccccc2)cn(Cc2cccc(F)c2)c2cc(N3CCOCC3)c(F)cc12 | nt | nt | nt | 28µM* | nt | nt
Cc1ccc(CSc2nnc3[nH]c(=O)cc(-c4ccccc4)n23)cc1 | nt | nt | nt | -28% | nt | nt
COc1ccc(CNC(=O)C2CCCN(C(=O)c3cnn(-c4ccc(F)cc4)c3-n3cccc3)C2)cc1 (stereo not drawn) | nt | nt | nt | -1% | nt | nt
CSc1ccc(CNC(=O)c2ccccc2NC(=O)c2nsc3ccccc23)cc1 | nt | nt | nt | -13% | nt | nt
FC(F)Oc1ccc(NC(=S)NNc2ccnc3cc(Cl)ccc23)cc1 | -8 | -81* | -1% | nt | 5 | ?
